Each structure is given as a SMILES string. Inconclusive results are not listed. A call without a number means that no potency is given here. Calls of active or inactive are those of the source. Calls follow the shape of the dose curve; as a rule, active = well fitted inhibition curve with a large enough effect in the signal ratio in the repeat runs (not every such curve was filed as active); inconclusive = weak or mixed curves; inactive = flat fitted curve, though single readings scatter; the % refers to the signal ratio.
Potency is read from the fitted curve at half-maximal effect.

Sequence of Progesterone receptor (Homo sapiens) (P06401 whole entry, looked up): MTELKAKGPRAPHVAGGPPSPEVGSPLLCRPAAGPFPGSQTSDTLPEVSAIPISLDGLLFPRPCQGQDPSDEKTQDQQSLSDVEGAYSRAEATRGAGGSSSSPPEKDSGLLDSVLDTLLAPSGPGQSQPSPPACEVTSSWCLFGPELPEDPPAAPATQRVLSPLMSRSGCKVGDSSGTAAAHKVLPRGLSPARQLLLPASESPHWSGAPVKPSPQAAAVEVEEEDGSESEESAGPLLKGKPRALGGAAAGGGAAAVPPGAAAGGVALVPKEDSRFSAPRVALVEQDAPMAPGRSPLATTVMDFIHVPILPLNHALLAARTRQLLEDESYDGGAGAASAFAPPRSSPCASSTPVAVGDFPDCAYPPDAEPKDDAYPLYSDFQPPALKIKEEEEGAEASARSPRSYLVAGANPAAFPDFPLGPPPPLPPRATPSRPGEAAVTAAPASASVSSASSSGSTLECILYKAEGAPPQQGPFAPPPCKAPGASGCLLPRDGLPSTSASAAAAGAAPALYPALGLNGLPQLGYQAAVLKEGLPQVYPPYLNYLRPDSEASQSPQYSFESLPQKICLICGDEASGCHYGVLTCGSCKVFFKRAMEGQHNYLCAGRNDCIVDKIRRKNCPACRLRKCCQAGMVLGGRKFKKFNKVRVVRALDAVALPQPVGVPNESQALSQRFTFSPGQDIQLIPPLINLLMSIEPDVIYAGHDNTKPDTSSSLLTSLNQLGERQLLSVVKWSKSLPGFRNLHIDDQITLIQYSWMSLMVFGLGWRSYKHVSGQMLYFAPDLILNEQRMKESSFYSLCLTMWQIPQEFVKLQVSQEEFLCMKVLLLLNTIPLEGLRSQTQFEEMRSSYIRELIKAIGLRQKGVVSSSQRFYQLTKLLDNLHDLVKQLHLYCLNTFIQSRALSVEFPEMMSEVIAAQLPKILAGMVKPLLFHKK

This experiment deals with Progesterone receptor (Homo sapiens) (UniProt P06401). Briefly: qHTS assay to identify small molecule antagonists of the progesterone receptor (PR) signaling pathway (AID 1346795). The note with it: PR-UAS-bla HEK293T, beta-lactamase FRET ratio, 16 h; series mostly up to 92.4 µM; activity change, negative = inhibition: at the top concentration. An excerpt:
National Center for Advancing Translational Sciences [NCATS]
NIH Chemical Genomics Center [NCGC]
U.S. Environmental Protection Agency [EPA]
National Institutes of Environmental Health Sciences [NIEHS]
National Toxicology Program [NTP]
U.S. Food and Drug Administration [FDA]
Progesterone receptor (PR), a nuclear hormone receptor, plays an important role in development, metabolic homeostasis and reproduction. […] Endocrine disrupting chemicals (EDCs) and their interactions with steroid hormone receptors like PR causes disruption of normal endocrine function. To identify the compounds that inhibit PR signaling, a PR-UAS-bla GripTite cell line i.e. PR-UAS-bla HEK293T (Invitrogen, Carlsbad, CA, USA) containing a beta-lactamase reporter gene under the control of an Upstream Activator Sequence (UAS) was used to screen Tox21 10K compound library.
Tox21 Assay Protocol Summary:
PR-UAS-bla HEK293T cells were dispensed at 3,000 cells/4 uL of assay medium containing 2% charcoal stripped FBS per well into black wall/clear-bottom 1536-well plates using a Multidrop Combi (ThermoFisher Scientific, Waltham, MA) dispenser. After the assay plates were incubated at a 37C and 5% CO2 for 6 hr, 23 nL of compounds dissolved in DMSO, positive controls or DMSO only was transferred to the assay plate by a Pintool station (Kalypsys, San Diego, CA), followed by addition of 1 uL (1nM as final concentration) of Promegestone (R5020) in assay medium using a BioRAPTR FRD (Flying Reagent Dispenser, Aurora Discovery, San Diego, CA). The plates were incubated at 37C and 5% CO2 for 16 hr. Then 1 uL of LiveBLAzer B/G FRET substrate was added using a FRD. After the plates were incubated at room temperature for 2 hours, fluorescence intensity was measured by an Envision plate reader (PerkinElmer, Shelton, CT).
For orientation: In qHTS, concentration-response curves come from the screen itself.
On to `CC(C)(Oc1ccc(CCNC(=O)c2ccc(Cl)cc2)cc1)C(=O)O`, for which the Potency result is “inactive”.

As to `CC(=O)CC(C)(C)O`, the Potency entry is “inactive”.

As for `CC(=O)OCc1ccco1`, the Potency entry was “inactive”.

Take `C=C(C)CNCC`: the Potency result is “inactive”.

Take `CSc1ccc(Cl)cc1`: the Potency entry is “inactive”.

In the case of `CC(=O)OC1CC(C)OC(C)O1` (stereo not given), the Potency result is “inactive”.

Turning to `CCCCCCO`, the Potency result is “inactive”.

As for `Nc1ccc(Cl)c(N)c1`, the Potency result is “inactive”.

`CC(=O)CCC=C(C)C`: the Potency entry is “inactive”.

Take `COC(=O)CCCC(=O)OC`: the Potency result is “inactive”.

Turning to `CC(CCl)OP(=O)(OC(C)CCl)OC(C)CCl` (stereo not given), the Potency was 54.6 µM (active).

Take `O=C(O)c1cc2ccccc2cc1O`: the Potency entry is “inactive”.

For `O=C(O)CCCCCCCCC(=O)O`, the Potency result was “inactive”.

As to `CCCCCCCCCCCCCCCCO`, the Potency entry is “inactive”.

With `CCNc1cccc(C)c1`, the Potency result was “inactive”.

Regarding `CC(=O)c1ccc(O)cc1`, the Potency entry was “inactive”.

With `CC(CCO)CC(C)(C)C` (stereo not given), the Potency entry was “inactive”.

Take `O=C(O)c1ccccc1C(=O)O`: the Potency result was “inactive”.

As to `CN/C(=C\[N+](=O)[O-])NCCSCc1csc(CN(C)C)n1`, the Potency entry is “inactive”.

Regarding `OCc1ccccc1`, the “activity change, negative = inhibition” value is 13.5% (inactive).

For `c1ccc2c(c1)Cc1ccccc1-2`, the Potency result was “inactive”.

Consider `CC1(C)S[C@@H]2[C@H](NC(=O)COc3ccccc3)C(=O)N2[C@H]1C(=O)O`, for which the Potency entry is “inactive”.

For `CCNc1ccccc1`, the Potency entry was “inactive”.

For `CNC(=S)N(C)C`, the Potency entry is “inactive”.

As to `CCOCC(=O)O`, the Potency result is “inactive”.

For the molecule `CN(C)CCOC(=O)COc1ccc(Cl)cc1`, the Potency entry was “inactive”.

With `C=C(C)[C@H]1CC=C(C)C(=O)C1`, the Potency entry is “inactive”.

As to `CC(C)CC(C)O` (stereo not given), the “activity change, negative = inhibition” value is 11.8% (inactive).

Turning to `CN1C(=O)CC[C@H]1c1cccnc1`, the “activity change, negative = inhibition” value was 0.485% [at 42.5 µM] (inactive).

In the case of `CCOC(=O)n1ccn(C)c1=S`, the Potency entry is “inactive”.

Turning to `C=CC[N+](C)(C)CC=C`, the Potency entry was “inactive”.

With `NCCN1CCNCC1`, the Potency entry was “inactive”.

With `O=S(=O)(O)c1ccccc1`, the Potency entry is “inactive”.

As for `N#Cc1ccccc1`, the Potency entry is “inactive”.

For the molecule `N[C@H](Cc1c[nH]c2ccccc12)C(=O)O`, the Potency result is “inactive”.

For the molecule `COc1ccccc1OCC(O)CO` (stereo not given), the Potency result was “inactive”.

As for `O=[N+]([O-])c1ccc2nc[nH]c2c1`, the Potency result was “inactive”.

For `O=C1C(c2[nH]c3ccccc3c2O)=Nc2ccccc21`, the Potency result is “inactive”.

Take `CC(C)(C#N)c1cc(Cn2cncn2)cc(C(C)(C)C#N)c1`: the Potency result was “inactive”.

With `COCCOC(=O)c1ccccc1C(=O)OCCOC`, the Potency result is “inactive”.
